This is part of a sample that, as a whole, favours compounds with a hit. Of some 83,000 tested, about 20% had one in any assay.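 Each cell line was grown in a 96-well plate and treated with one concentration of compound for 48 hours. Values below 10 were considered active.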 Unmarked numbers belong to inactive results. Active and inactive are the calls of the source.
These molecules were tested on SF-539 CNS (assay: NCI-60 one-dose screen, 48 h (100 = growth as untreated, 0 = no growth, -100 = all killed)). Conditions: 10 µM unless noted.

Row | SMILES | growth
1 | Cc1nn(-c2ccccc2)c2c1oc(=O)c1cc(Cl)ccc12 | 97.9%
2 | CCC1=C(c2ccc(OC)cc2)C(C)(C)Oc2c1ccc(O)c2CN1CCCC1 | 69.3%
3 | O=C(NCCc1ccccc1)C1CCC(=O)N1Cc1ccc(Br)cc1 (centres undefined) | 96%
4 | N#Cc1ccc(NC(=O)Nc2ccc(Oc3ccc(NC(=O)Nc4ccc(C#N)cc4)cc3)cc2)cc1 | 71%
5 | COc1ccc2c(c1)C(=O)c1c-2c(OCCN(C)C)nc2cc(OC)ccc12 | 15%
6 | O=C(Nc1cccc([N+](=O)[O-])c1)c1cccc(C(=O)Nc2cccc([N+](=O)[O-])c2)c1 | 84.3%
7 | CCCCCCCCCCCCCCCCCC1=NC(C)(C)CN1CCO | -80.6% (active)
8 | COc1ccc(OC)c(NC(=O)c2cc3oc4ccccc4c3cc2O)c1 | 90.3%
9 | CN1C(=O)/C(=C/c2nc(-c3cccc(F)c3)n3ccccc23)c2ccccc21 | 71.4%
10 | O=C(CN1CCCCC1)Sc1nnc2sc3ccccc3n12 | 101%
11 | C[C@]12CC[C@@H]3c4ccc(O)c([N+](=O)[O-])c4CC[C@H]3[C@@H]1CC[C@@H]2NS(=O)(=O)c1cccc(Br)c1 | 67.5%
12 | Cc1ccsc1/C=C/C1=NCCCN1C | 119%
13 | CCCCCCCCCCSc1ncnc2nc[nH]c12 | 86.8%
14 | C[n+]1c2ccccc2c(NC2CCNCC2)c2[nH]c3ccccc3c21 | 16.7%
15 | COc1cccc2c1O/C(=C\c1c([N+](=O)[O-])ncn1C)C2=O | 100%
16 | CC[C@@H]1OC(=O)[C@H](C)[C@@H](O[C@H]2C[C@@](C)(OC)[C@@H](O)[C@H](C)O2)[C@H](C)[C@@H](O[C@@H]2O[C@H](C)C[C@H](N(C)C)[C@H]2O)[C@](C)(O)C[C@@H](C)[C@@H]2N[C@@H](COCCOC)O[C@H]([C@H]2C)[C@]1(C)O | 106%
17 | O=C1C[C@@H]2/C(=C(O)\C=C\c3ccccc3)C(=O)C=C[C@@H]2O1 | -43.3% (active)
18 | Cc1cc2c(cc1[N+](=O)[O-])NC(CNC(C)C)CC2 (centres undefined) | 103%
19 | CCCCN(CCCC)CCCOC(=O)c1ccc(N)cc1 | 94.4%
20 | C=C(C[C@](O)(C(=O)/C=C/c1ccc(Cl)cc1)C(=O)OC)c1ccccc1 | 75.8%
21 | CCN1C[C@@H](C)n2c(c(O)c3c(=O)n(Cc4ccc(F)c(Cl)c4)nc(C(=O)NC)c32)C1=O | 3.53% (active)
22 | Cc1nnc(Nc2ccc(NC(=O)Nc3ccc(Cl)cc3)cc2)c2ccccc12 | 16.2%

Each molecule was assayed on UACC-257 melanoma in the same assay as above. Conditions: 10 µM unless noted.

Row | SMILES | growth
23 | COc1ccc(C2CC(c3ccc(OC)c(OC)c3)=NN2C(=O)c2cc(OC)c(OC)c(OC)c2)c(OC)c1 (centres undefined) | 61.7%
24 | CCOC(=O)c1c2c(c(C)n1Cc1ccc(OC)cc1)-c1nc(N)ncc1CC2 | 121%
25 | O=C1N(C2CCCCC2)C(=O)N1C1CCCCC1 | 22.8%
26 | O=c1ccn(C2OC(CO)C(O)C2F)c(=O)[nH]1 (centres undefined) | 114%
27 | CCCn1cnc2c1c(=O)n(CCCCC(C)=O)c(=O)n2C | 102%
28 | CCCCc1nc(Cl)c(CO)n1Cc1ccc(-c2ccccc2-c2nn[nH]n2)cc1 | 104%
29 | COc1ccc(C2CC(c3cccc(Nc4ccnc5cc(Cl)ccc45)c3)=NN2C=O)cc1 (centres undefined) | 63.3%
30 | O=c1c(O)cccn1CCCNCCCN(CCCn1cccc(O)c1=O)CCCn1cccc(O)c1=O | 121%
31 | COc1ccc2nc(-c3ccc(-n4cncc4-c4ccc(OC)c(N)c4)cc3)sc2c1 | 109%
32 | Cc1cc(NC(=O)Nc2cc(Cl)ccc2C)no1 | 115%
33 | O=C1NCN(c2ccccc2)C12CCN(CCCC(c1ccc(F)cc1)c1ccc(F)cc1)CC2 | -15.8% (active)
34 | CCC(O)C(C)(C)C (centres undefined) | 99.3%
35 | COc1ncc(-c2ccc3nccc(C#CCN4CCN(S(C)(=O)=O)CC4)c3c2)cc1NS(=O)(=O)c1ccc(F)cc1F | -4.75% (active)
36 | O=C(Nc1ccc(Cl)cc1)c1cc2c(cc1O)[nH]c1ccccc12 | -21.1% (active)
37 | O=C1c2ccccc2C(=O)c2c1cccc2-n1nnc2ccccc21 | 127%
38 | Cc1nn(-c2ccccc2)c2c1oc(=O)c1cc(Cl)ccc12 | 99.7%
39 | CCC1=C(c2ccc(OC)cc2)C(C)(C)Oc2c1ccc(O)c2CN1CCCC1 | -16.1% (active)
40 | O=C(NCCc1ccccc1)C1CCC(=O)N1Cc1ccc(Br)cc1 (centres undefined) | 79.9%
41 | N#Cc1ccc(NC(=O)Nc2ccc(Oc3ccc(NC(=O)Nc4ccc(C#N)cc4)cc3)cc2)cc1 | 37%

Row | SMILES | growth
42 | COc1ccc2c(c1)C(=O)c1c-2c(OCCN(C)C)nc2cc(OC)ccc12 | 20.5%
43 | O=C(Nc1cccc([N+](=O)[O-])c1)c1cccc(C(=O)Nc2cccc([N+](=O)[O-])c2)c1 | 77%
44 | CCCCCCCCCCCCCCCCCC1=NC(C)(C)CN1CCO | -10.6% (active)
45 | COc1ccc(OC)c(NC(=O)c2cc3oc4ccccc4c3cc2O)c1 | 92%
46 | CN1C(=O)/C(=C/c2nc(-c3cccc(F)c3)n3ccccc23)c2ccccc21 | 79.1%
47 | O=C(CN1CCCCC1)Sc1nnc2sc3ccccc3n12 | 102%
48 | C[C@]12CC[C@@H]3c4ccc(O)c([N+](=O)[O-])c4CC[C@H]3[C@@H]1CC[C@@H]2NS(=O)(=O)c1cccc(Br)c1 | 49.1%
49 | Cc1ccsc1/C=C/C1=NCCCN1C | 110%
50 | CCCCCCCCCCSc1ncnc2nc[nH]c12 | 48.5%
51 | C[n+]1c2ccccc2c(NC2CCNCC2)c2[nH]c3ccccc3c21 | 57.2%
52 | COc1cccc2c1O/C(=C\c1c([N+](=O)[O-])ncn1C)C2=O | 93.5%
53 | CC[C@@H]1OC(=O)[C@H](C)[C@@H](O[C@H]2C[C@@](C)(OC)[C@@H](O)[C@H](C)O2)[C@H](C)[C@@H](O[C@@H]2O[C@H](C)C[C@H](N(C)C)[C@H]2O)[C@](C)(O)C[C@@H](C)[C@@H]2N[C@@H](COCCOC)O[C@H]([C@H]2C)[C@]1(C)O | 106%
54 | O=C1C[C@@H]2/C(=C(O)\C=C\c3ccccc3)C(=O)C=C[C@@H]2O1 | -43.4% (active)
55 | Cc1cc2c(cc1[N+](=O)[O-])NC(CNC(C)C)CC2 (centres undefined) | 106%
56 | CCCCN(CCCC)CCCOC(=O)c1ccc(N)cc1 | 88%
57 | C=C(C[C@](O)(C(=O)/C=C/c1ccc(Cl)cc1)C(=O)OC)c1ccccc1 | 91.7%
58 | CCN1C[C@@H](C)n2c(c(O)c3c(=O)n(Cc4ccc(F)c(Cl)c4)nc(C(=O)NC)c32)C1=O | 3.7% (active)
59 | Cc1nnc(Nc2ccc(NC(=O)Nc3ccc(Cl)cc3)cc2)c2ccccc12 | 73.8%
